# Only some compounds are listed: those with a hit (about 28% of all), similar ones and a draw of the others.
# CYP2C19 inhib – blocks human cytochrome P450 2C19; CYP2C19 Supersomes, luciferin-H EGE luminescence, 30 min; AID 778; P33261; inhibition, % at 5 µM; hit rate 21% among 96,000;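 active = CYP2C19 inhibition above a set limit at 5 µM in the primary screen, cut at about 50% in these data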;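 also: plate controls were negative control wells for no effect and 2.5 mM tranylcypromine positive control for full effect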
# PLK1 kinase inh – PLK1 (human) kinase inhibition | P53350 | inhibition, % at 10 µM | hit rate 0.53% among 97,000 | recombinant PLK1 kinase, TR-FRET peptide phosphorylation | AID 619;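 active = inhibition of 50% or more in the single-concentration screen; inactive = inhibition below 50%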;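 also: 0% = DMSO max control and 100% = H-89 dihydrochloride min control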
# PLK1 PBD inh – blocks phosphopeptide binding to human Plk1 polo box domain | P53350 | Plk1 PBD phosphopeptide binding, fluorescence polarization | inhibition, %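 (tested at about 20 µM)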 | hit rate 0.13% among 97,000 | AID 693; in the data active = inhibition above about 34%, passing the limit was not always enough
# CYP2C9 activ – CYP2C9 (human) activation; P11712; recombinant CYP2C9, luciferin-H conversion, luminescence; hits give high values; factor 1 = untreated enzyme, 0 = blocked; activation factor at 5 µM; hit rate 1.4% among 96,000;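 active = activation factor of 2 or more for CYP2C9 at a 5 µM dose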;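 also: 0 = sulfaphenazole-blocked wells and 1 = vehicle-only wells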
# Target sequence (P11712 whole entry, looked up): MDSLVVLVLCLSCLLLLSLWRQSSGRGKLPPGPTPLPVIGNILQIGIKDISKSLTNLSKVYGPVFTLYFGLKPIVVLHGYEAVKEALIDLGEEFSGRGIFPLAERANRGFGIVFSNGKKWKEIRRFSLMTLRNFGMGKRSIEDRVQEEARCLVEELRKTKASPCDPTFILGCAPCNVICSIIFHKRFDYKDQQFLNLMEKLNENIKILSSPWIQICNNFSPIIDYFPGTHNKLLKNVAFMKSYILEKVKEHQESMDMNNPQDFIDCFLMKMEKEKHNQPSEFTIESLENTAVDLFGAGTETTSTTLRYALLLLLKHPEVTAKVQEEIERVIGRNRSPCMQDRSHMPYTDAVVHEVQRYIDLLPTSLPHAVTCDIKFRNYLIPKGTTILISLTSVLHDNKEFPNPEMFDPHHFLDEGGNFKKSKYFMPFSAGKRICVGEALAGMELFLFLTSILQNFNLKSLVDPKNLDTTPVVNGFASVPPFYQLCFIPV
# CYP2C19 act – cytochrome P450 2C19 (human) activation | P33261 | 96,000 tested, under 10 active | AID 1025 | recombinant CYP2C19, luciferin-H EGE luminescence; hits give high values; 0 = fully inhibited enzyme, 1 = untreated enzyme | activation factor at 5 µM;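 active = activation factor of at least 2 at 5 µM in the primary screen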;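 also: 0 = wells with 2.5 mM tranylcypromine and 1 = vehicle-only wells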
# CYP2C9 inh – inhibitors of human CYP2C9; P11712; CYP2C9 Supersomes, luciferin-H conversion, luminescence; inhibition, % at 5 µM; hit rate 20% among 96,000; AID 777;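 active = blocking of liver enzyme CYP2C9 beyond about 50% at 5 µM, limit read from the data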
# An asterisk follows results filed as active; x = no result given.
SMILES,CYP2C19 inhib,PLK1 kinase inh,PLK1 PBD inh,CYP2C9 activ,CYP2C19 act,CYP2C9 inh
CN(C)S(=O)(=O)N1CCN(S(=O)(=O)c2ccc(F)cc2)CC1,13.0,-17.1,8.5,1,0.9,-0.5
CCOC(=O)N1CCN(C(=O)CC(=O)Nc2ccc3nc4n(c(=O)c3c2)CCCCC4)CC1,13.7,x,x,0.3,0.9,69.4*
CC(C)(C)NC(=O)C(=O)NNC(=O)C12CC3CC(CC(C3)C1)C2,-7.7,-5.5,-16.2,0.9,1.1,11.6
Cc1sc2nc(SCC(=O)c3cc(C)n(CC4CCCO4)c3C)n(C(C)C)c(=O)c2c1C (stereo not drawn),82.2*,-10.4,-38.0,0.1,0.2,88.4*
CS(=O)(=O)N(CC(=O)NCc1ccc2c(c1)OCO2)c1ccccc1,26.0,-7.0,17.1,1,0.7,-2.5
C#CCOC(=O)Nc1ccc(=O)n(Cc2c(Cl)cccc2Cl)c1,53.9*,0.3,-1.7,0.3,0.5,68.9*
Cc1cc(S(=O)(=O)N(Cc2ccc(F)cc2)CC2CCCO2)ccc1-n1cnnn1 (stereo not drawn),56.3*,-5.2,7.9,0.9,0.4,13.3
CC1CCc2c(sc(NC(=O)c3ccc(-c4ccccc4[N+](=O)[O-])o3)c2C#N)C1 (stereo not drawn),10.8,1.8,-25.4,0.1,0.9,90.7*
COc1ccc(NC(=O)C2CCC(=O)N2S(=O)(=O)c2ccc(C)cc2)c(OC)c1 (stereo not drawn),13.3,-8.2,-22.4,1.7,0.9,-66.9
CCSc1nnc(NC(=O)C(CC)Oc2ccccc2)s1 (stereo not drawn),33.9,x,x,0.2,0.7,79.6*
CCCC(=N)C1=C(O)CC(CC(C)SCC)CC1=O (stereo not drawn),82.5*,x,x,0.3,0.2,66.4*
COC(=O)C(NNc1ccccc1)(NC(=O)c1cccc(F)c1)C(F)(F)F (stereo not drawn),83.1*,-8.2,-0.3,0.2,0.2,84.0*
O=c1c(-c2ccnn2-c2ccccc2F)cnc2n1CCS2,57.6*,-7.4,13.4,0.9,0.4,11.7
COc1cc(NS(=O)(=O)c2ccc(N/C=C(\C#N)c3nc4cc(Cl)ccc4o3)cc2)nc(OC)n1,-6.3,-13.3,-10.9,0.4,1.1,63.3*
CCOC(=O)c1c(NC(=O)c2ccc(Br)o2)sc(C)c1CC,38.8,x,x,0.7,0.6,33.1
COc1ccc(C(=O)Nc2cccnc2)cc1S(=O)(=O)N1CCOCC1,2.4,-0.3,-10.9,1.1,1,-14.3
c1cc(CNc2ccc3c(c2)OCO3)ccn1,71.0*,2.2,-18.2,0.4,0.3,62.8*
Fc1ccc2nc3n(c2c1F)CCCCCC3,48.9,0.8,-0.5,0.9,0.5,5.4
COc1cccc(CNC(=O)C2CCN(S(=O)(=O)c3c(C)nn(C)c3C)CC2)c1,3.9,-14.2,-20.7,1.3,1,-28.4
Cc1nc(-c2cccc(S(=O)(=O)N3CCC(C)CC3)c2)cs1,20.5,-6.2,-27.1,0.6,0.8,40.7
CSc1cccc(NC(=O)CN(C2CCCCC2)S(C)(=O)=O)c1,59.2*,-12.8,-9.4,0.3,0.4,70.9*
COCCn1nnnc1C(C(C)C)N(Cc1cccnc1)Cc1cc2cc(OC)ccc2[nH]c1=O (stereo not drawn),-15.1,-9.7,13.2,1.3,1.2,-29.4
CCCCn1c(-c2ccco2)nc2ccccc2c1=O,29.2,-9.7,10.0,0.8,0.7,23.5
O=C(COc1ccccc1)N1CCN(c2nnc(-c3ccccc3)c3ccccc23)CC1,74.3*,-7.3,-20.9,0.3,0.3,74.2*
COc1ccc(Cn2c(N)c(C#N)c3nc4ccccc4nc32)cc1OC,90.4*,46.9,-28.2,0.3,0.1,66.9*
SMILES,CYP2C19 inhib,PLK1 kinase inh,PLK1 PBD inh,CYP2C9 activ,CYP2C19 act,CYP2C9 inh
C=CCn1c(SC(C)C(=O)NCCC2=CCCCC2)nc2ccccc2c1=O (stereo not drawn),46.9,-12.5,-18.5,0.4,0.5,56.0*
c1ccc(-c2c(-c3ccccc3)n(Cc3ccco3)c3ncnc(NCCCn4ccnc4)c23)cc1,100.4*,2.7,1.0,0,0,100.2*
O=C(COc1ccccc1)N(Cc1ccco1)c1ccc(O)cc1,x,-3.4,-12.7,x,x,x
COc1ccc(/C=N/Nc2ccc([N+](=O)[O-])cc2)cc1Cn1cc([N+](=O)[O-])cn1,-1.3,-11.1,11.9,0.9,1,11.5
COC(=O)c1ccccc1NC(=O)N1CCN(C/C=C/c2ccccc2)CC1,23.5,-8.7,-6.5,0.5,0.8,47.1
Cc1nc(P(=O)(c2ccccc2)c2ccccc2)c(N2CCOCC2)o1,-0.3,-7.3,7.7,0.7,1,26.2
CC(C)(Oc1ccc(Cl)cc1)C(=O)OCn1nnc2ccccc2c1=O,3.5,-7.1,-32.4,0.5,1,50.7*
CCOC(=O)c1ccc(S(=O)(=O)Nc2ccccc2-c2nnn(CC)n2)cc1,99.3*,x,x,0,0,95.9*
Cc1ccc(C2CC(=O)NC(SCC(=O)Nc3nccs3)=C2C#N)cc1 (stereo not drawn),28.3,5.0,21.4,0.3,0.7,65.2*
CCOc1ccc2nc(NCCCNS(=O)(=O)c3ccc(F)cc3)c(C#N)cc2c1,x,-11.7,-16.4,x,x,x
O=C(NCc1ccco1)C1(S(=O)(=O)c2ccc(Cl)cc2)CC1,72.8*,-4.6,-1.8,0.9,0.3,10.6
CC(Sc1nnc(-c2cccnc2)n1-c1ccccc1)C(=O)NCc1ccc2c(c1)OCO2 (stereo not drawn),45.8,-13.7,19.2,0.1,0.5,91.0*
Cc1cccc(C(=O)N2CCN(c3ccccn3)CC2)c1,x,-15.9,7.2,x,x,x
CCOC(=O)c1sc(NC(=O)c2cc(-c3ccccc3C)nc3ccccc23)c(C#N)c1C,4.0,-5.3,4.0,0.5,1,54.8*
CCOC(=O)c1c(NC(=O)C2c3ccccc3Oc3ccccc32)sc(C(N)=O)c1C,45.6,-15.9,23.6,0.2,0.5,78.4*
Cc1ccccc1N(Cc1ccccc1F)S(C)(=O)=O,94.6*,-5.2,-22.6,0.3,0.1,70.1*
COc1cccc(C2=NOC(C(=O)N3CCN(Cc4ccccc4)CC3)C2)c1OC (stereo not drawn),16.4,-14.5,10.2,2.1*,0.8,-110.9
O=c1[nH]c(SCc2cc(=O)n3ccccc3n2)nc2c1CCC2,x,-2.9,20.2,x,x,x
Cc1cc2ccccc2c(=O)n1CC(=O)NC1CCCCCC1,64.5*,-1.1,-26.7,1,0.4,0.2
COc1cc2[nH]c(=O)n(CCCCCC(=O)N3CCN(c4ccccc4)CC3)c(=O)c2cc1OC,78.8*,-3.9,-8.3,0.3,0.2,70.0*
Cc1ccccc1CN1CCN(CC(=O)NCc2ccccc2)C1=O,12.1,-6.8,10.4,0.7,0.9,30.4
S=C(NCc1ccccn1)Nc1cccc(Cl)c1,57.3*,-3.3,27.6,1.1,0.4,-12.3
O=C(Nc1ccccc1C(=O)O)c1cccc(F)c1,x,-4.2,12.7,x,x,x
CC(/C=N/Nc1nc(N2CCCCC2)nc(N2CCCCC2)n1)=C\c1ccccc1,6.7,-4.7,-8.4,0.8,0.9,22.0
COc1ccccc1-c1noc(-c2ccccc2C(=O)Nc2cccnc2)n1,10.7,-7.0,-22.0,0.9,0.9,14.5
COc1ccc(N=Nc2nc3ccc(Br)cc3n2C)cc1,13.5,-3.5,40.5,1.1,0.9,-14.6
CCn1c(SCC(=O)Nc2nc(-c3ccc(C)cc3)cs2)nnc1-c1ccccc1O,57.2*,4.2,15.5,0.3,0.4,71.6*
